Reference: PMC4336329 (PLoS ONE, 2015)
Hit rate of the full screen: of about 310,000 compounds, about 2,200 (0.71%) showed an effect of 50% or more. Effects have a minus sign here. Only a selection was taken, and strong results are over-represented in it overall.

Target: human ether-à-go-go-related gene (hERG) potassium channel (human, UniProt Q12809)
Test: primary screen, population patch clamp on CHO cells stably expressing hERG; higher = less effect of the substance

Chain of human ether-à-go-go-related gene (hERG) potassium channel (Q12809 whole entry, looked up): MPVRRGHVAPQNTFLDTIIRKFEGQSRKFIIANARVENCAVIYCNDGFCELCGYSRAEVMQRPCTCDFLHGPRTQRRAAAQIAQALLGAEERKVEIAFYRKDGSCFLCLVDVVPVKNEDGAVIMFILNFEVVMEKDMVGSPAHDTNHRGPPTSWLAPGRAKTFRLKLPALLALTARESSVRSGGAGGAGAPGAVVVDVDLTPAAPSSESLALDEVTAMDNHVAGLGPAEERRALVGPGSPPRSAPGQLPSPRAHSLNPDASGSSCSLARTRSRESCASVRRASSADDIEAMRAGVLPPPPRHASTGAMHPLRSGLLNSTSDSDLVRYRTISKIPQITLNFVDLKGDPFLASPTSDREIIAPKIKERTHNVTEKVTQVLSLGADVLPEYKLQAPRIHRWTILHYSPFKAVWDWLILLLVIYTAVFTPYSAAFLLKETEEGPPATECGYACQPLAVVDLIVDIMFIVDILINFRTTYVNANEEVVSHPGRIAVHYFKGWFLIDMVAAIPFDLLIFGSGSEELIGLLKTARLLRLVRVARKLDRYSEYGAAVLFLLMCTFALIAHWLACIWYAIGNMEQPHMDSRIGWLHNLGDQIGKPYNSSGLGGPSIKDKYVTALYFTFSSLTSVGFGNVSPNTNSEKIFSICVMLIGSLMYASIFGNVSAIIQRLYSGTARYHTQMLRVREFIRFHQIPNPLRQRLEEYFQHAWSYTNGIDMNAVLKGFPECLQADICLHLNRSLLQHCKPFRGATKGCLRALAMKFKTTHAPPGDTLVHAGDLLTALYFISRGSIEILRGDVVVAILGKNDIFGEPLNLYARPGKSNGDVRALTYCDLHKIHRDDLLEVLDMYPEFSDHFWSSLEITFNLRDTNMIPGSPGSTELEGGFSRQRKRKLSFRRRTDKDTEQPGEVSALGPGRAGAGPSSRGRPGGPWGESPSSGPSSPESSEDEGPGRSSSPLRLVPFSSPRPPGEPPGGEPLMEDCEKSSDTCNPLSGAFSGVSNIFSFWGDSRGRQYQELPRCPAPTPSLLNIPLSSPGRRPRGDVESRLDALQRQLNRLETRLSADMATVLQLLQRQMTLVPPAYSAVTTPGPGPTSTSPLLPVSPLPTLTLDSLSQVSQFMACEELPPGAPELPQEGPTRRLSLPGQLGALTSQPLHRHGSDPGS

Row | Structure (SMILES) | hERG current change (%, negative = inhibition) at 1uM
1 | COc1ccc(C(=O)c2coc3ccc(O)c(CN4CCCC4)c23)cc1 | -56.9%
2 | O=c1c2ccccc2c(/C=N/c2nnc(Cc3ccccc3)s2)c(O)n1-c1ccc(Cl)cn1 | 11.3%
3 | COC(=O)c1ccccc1NC(=O)CN1CCOCC1 | 5.34%
4 | COc1cccc(CNC(=O)CCC2CCCN(Cc3cc(Cl)ccc3O)C2)c1 (centres unmarked) | -20%
5 | COc1ccccc1C(=O)C1CCCN(C(=O)c2cccc(-n3cccn3)c2)C1 (centres unmarked) | 9.07%
6 | Cc1cccc(NC(=O)CCN2CCN(C/C=C/c3ccccc3)CC2)c1.Cl | -82.5%
7 | O=C(CN1CCCC1)Nc1ccc(F)cc1 | 16.6%
8 | CC(=O)NCCC(=O)N(C)CC1CCN(CCc2cccc(C(F)(F)F)c2)CC1 | 12.5%
9 | COC(=O)CN1C(=O)Nc2ccc(Cl)cc2C1c1ccccc1 (centres unmarked) | 22.6%
10 | O=C(CCN1CCN(c2ccc(Cl)cc2)CC1)Nc1ccccc1F | 5.25%
11 | N#CC1=C(N)Oc2nc[nH]c(=O)c2C1c1cccs1 (centres unmarked) | 17.3%
12 | [Cl-].c1ccc(C[n+]2cccc3c4ccccc4ccc32)cc1 | -2.14%
13 | O=S(=O)(Nc1nc(-c2ccccc2)cs1)c1cccc(C(F)(F)F)c1 | 10.5%
14 | COc1ccccc1NS(=O)(=O)c1cccc(C(=O)NCC(c2ccco2)N2CCCCC2)c1 (centres unmarked) | -0.284%
15 | COC(=O)c1ccc(N2CCOCC2)c(NC(=O)c2cccs2)c1 | 0.514%
16 | CCc1cc(=O)oc2c(C)c(OCC(=O)NCCN3CCOCC3)ccc12 | 12.8%
17 | CCN1CCCC1Cn1cnc2c([nH]c3ccc(OC)cc32)c1=O (centres unmarked) | -58.5%
18 | Cc1ccc(C(=O)NC2CCN(S(=O)(=O)c3ccc(F)cc3)CC2)cc1 | 9.73%
19 | Cc1ccc(NCc2nnc(SCC(=O)NCc3ccco3)n2CC2CCCO2)cc1Cl (centres unmarked) | -5.15%
20 | COc1ccc(-n2ncc3c2CC(C)(C)CC3NC(=O)CCn2cncn2)cc1 (centres unmarked) | -5.06%
21 | Cc1cc(=O)n(C)c(=O)n1CCCCOc1ccc([N+](=O)[O-])cc1 | -66.8%
22 | CCCCN(C)C1=Nc2cccc3cccc1c23 | -54.9%
23 | CCCCCn1c(CCCNC(=O)CC)nc2ccccc21 | -52.3%
24 | CN(C)CCCOC(=O)c1ccc(Br)cc1 | -6.15%

Row | Structure (SMILES) | hERG current change (%, negative = inhibition) at 1uM
25 | NC(=O)[C@H]1CC2(CC(c3cccc(NC(=O)CC(c4ccccc4)c4ccccc4)c3)=NO2)CN1C(=O)CC(c1ccccc1)c1ccccc1 (some centres unmarked) | 14.8%
26 | COCCOc1ccc(C(F)(F)F)cc1NC(=O)c1ccccc1 | -2.95%
27 | CCCCN(C)C(=O)C1CCN(C/C(C)=C/c2ccccc2)CC1.O=C(O)C(=O)O | -54.3%
28 | CC(=O)c1ccc(-c2ccc(C(=O)NC3CCCCCC3)o2)cc1 | 29.5%
29 | O=C(CC1OC(=O)c2ccccc21)Nc1cccc(S(=O)(=O)N2CCCCCC2)c1 (centres unmarked) | 0.598%
30 | CCCCOc1ccc(CN(C)c2ncnc(N)n2)cc1 | -1.16%
31 | O=C(c1cc(-c2ccc(Cl)cc2)n(-c2ccc(Cl)cc2Cl)n1)N1CCOCC1 | -40.7%
32 | CCc1ccc2oc(C(=O)N3CCN(c4ccc(OC)cc4)CC3)cc(=O)c2c1 | 1.45%
33 | Cc1cc(C)cc(NC(=O)CSc2nnc(CNC(=O)c3ccco3)n2C)c1 | 14.2%
34 | COc1cccc(OC)c1C(=O)Nc1ccncc1 | 17.4%
35 | CCN(Cc1ccccc1)C(=O)CN1C(=S)NC(C)(C)CC1C (centres unmarked) | 3.12%
36 | Cl.Nc1nc(-c2ccc3c(c2)OCCO3)cs1 | 14.3%
37 | CCN(CC)CCOc1nnc(-c2ccc(C)cc2)c2ccccc12 | -58.4%
38 | COc1ccc(N2CC(C(=O)Nc3ccccc3N3CCCC3)CC2=O)c(OC)c1 (centres unmarked) | 8.29%
39 | CN(C)CCCNC1=CC(=O)CC(c2ccccc2)C1 (centres unmarked) | -1.56%
40 | Cc1ccccc1Nc1nc(N)nc(CN2CCN(Cc3ccc4c(c3)OCO4)CC2)n1 | -45.4%
41 | O=C(NCCNC(=O)c1ccc(Cl)cc1Cl)c1cnccn1 | 6.54%
42 | CCOC(=O)C1CCN(S(=O)(=O)c2ccc3[nH]c(=O)ccc3c2)CC1 | -2.48%
43 | CCNC(=O)c1cc2c(=O)n3cccc(C)c3nc2n(CCc2ccccc2)c1=N | -90.7%
44 | COC(=O)c1[nH]c2ccc(C)cc2c1NC(=O)C(C)N1CCN(C2CCCCC2)CC1 (centres unmarked) | -81%
45 | CCOC(=O)c1oc2ccccc2c1CN1CCOCC1.Cl | -5.9%
46 | CCN1CCN(c2c(Cl)cccc2NC(=O)c2ccc([N+](=O)[O-])cc2)CC1 | -15.9%
47 | Cc1cccc(NC(=O)CN2CCN(C(=O)C3CCCO3)CC2)c1C (centres unmarked) | 5.32%
